# Hits are enriched below; roughly 2.3% of the tested compounds scored in any of these assays.
# CHRM1 agonist: human M1 muscarinic receptor agonists, primary screen, Fluo-8 calcium fluorescence, CHO-K1 cells, HTS. Muscarinic acetylcholine receptor M1 (Homo sapiens), P11229. actives 0.33% (n = 360,000). CHO-K1 hM1, agonist mode; 0% DMSO, 100% acetylcholine EC100. activation, % at 3 µM;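 active means activation above the run's mean compound activation plus 3 SD, cut at about 16% in these data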;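 further: peak over basal fluorescence ratio within a 140 s kinetic read after compound addition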
# Target sequence (P11229 whole entry, looked up): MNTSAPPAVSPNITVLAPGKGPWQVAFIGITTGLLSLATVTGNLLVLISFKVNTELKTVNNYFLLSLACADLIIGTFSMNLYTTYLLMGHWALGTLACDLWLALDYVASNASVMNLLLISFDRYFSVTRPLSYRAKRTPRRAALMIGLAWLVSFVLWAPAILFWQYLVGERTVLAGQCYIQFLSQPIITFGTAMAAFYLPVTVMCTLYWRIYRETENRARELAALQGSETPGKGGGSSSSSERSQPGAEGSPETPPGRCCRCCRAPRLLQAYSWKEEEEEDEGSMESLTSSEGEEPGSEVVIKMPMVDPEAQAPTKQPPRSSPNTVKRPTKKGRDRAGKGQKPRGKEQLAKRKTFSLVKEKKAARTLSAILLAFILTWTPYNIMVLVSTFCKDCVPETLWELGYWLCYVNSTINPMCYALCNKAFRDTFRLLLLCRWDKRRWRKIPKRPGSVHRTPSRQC
# M1 ag parental: counter-screen for M1 agonists: effect in parental CHO-K1 cells; Fluo-8 calcium fluorescence; scaled to maximal ATP response, vehicle zero; activation, % at 3 µM; actives 0.48% (n = 360,000); in the data active means activation above about 15%;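 further: untransfected CHO-K1 host cells lacking M1 receptor as counterscreen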
# CHRM1 PAM: human M1 muscarinic receptor positive allosteric modulators, primary screen, CHO-K1 cells, Fluo-8 calcium fluorescence, 1536-well; Muscarinic acetylcholine receptor M1 (Homo sapiens), P11229; CHO-K1 hM1, ACh EC20; 0% = ACh EC20, 100% = maximal ACh; activation, % at 3 µM; actives 0.088% (n = 360,000); AID 588819, 2011; in the data active means activation above about 19%, passing the limit was not always enough
# CHO-K1 Ca antag: nonselective inhibitor or artifact in parental CHO-K1 cells. ATP-induced calcium, Fluo-8 fluorescence. inhibition, % at 3 µM. actives 0.6% (n = 360,000). AID 602250;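 active means inhibition above a per-plate cutoff, the plate's mean sample inhibition plus 3 SD, cut at about 24% in these data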;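 further: 0% = DMSO plus EC80 ATP and 100% = DMSO alone without ATP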
# CHRM1 antagonist: human M1 muscarinic receptor antagonists, primary screen, CHO-K1 cells, Fluo-8 calcium fluorescence, 1536-well; Muscarinic acetylcholine receptor M1 (Homo sapiens), P11229; CHO-K1 hM1, ACh EC80 antagonist; inhibition, % at 3 µM; actives 1.3% (n = 360,000);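 active means percent inhibition above its own plate's cutoff, namely the mean of that plate's compound wells plus 3 SD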;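 further: peak over basal fluorescence ratio during 140 s after agonist addition; 0% = ACh EC80 plus DMSO and 100% = DMSO alone without agonist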
# M1 PAM parental: nonselective calcium activators in parental CHO-K1 cells, primary screen, counter-screen for M1 PAM project, cell-based, Fluo-8 calcium fluorescence, full deck, 1536-well | activation, % at 3 µM | actives 0.02% (n = 360,000) | ATP EC20; 0% at ATP EC20, 100% at ATP max;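 active means activation above the run cutoff, the mean activation of all test compounds plus 3 SD, cut at about 40% in these data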;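 further: peak over basal fluorescence ratio in a 140 s read after ATP addition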
# Starred values were filed as active, the others as inactive; nt = not tested or not shown.
SMILES,CHRM1 agonist,M1 ag parental,CHRM1 PAM,CHO-K1 Ca antag,CHRM1 antagonist,M1 PAM parental
CC1(C)OC(=O)C2=C(C[C@@H](C3CCCC3)O[C@H]2CCc2cccc(Cl)c2)O1,nt,0.1,nt,-13.0,nt,6.7
CC(CN(C)C)CN1c2ccccc2CCc2ccccc21 (stereo unspecified),-3.6,1.4,-26.1,7.6,98.1*,7.8
Cc1cccc(Nc2nc(N)nc(CN3CCN(Cc4ccc5c(c4)OCO5)CC3)n2)c1,-5.0,0.4,-15.5,6.0,21.4*,-1.0
CCOC(=O)Cn1c(=O)oc2cc(S(=O)(=O)Nc3ccc(F)cc3)ccc21,30.6*,7.7,7.2,-3.0,-2.4,0.5
FC(F)Sc1ccc(-n2c(-c3ccc(Cl)cc3)c[n+]3c2CCC3)cc1,-5.9,0.1,-20.8,-0.2,61.3*,-4.8
O=C(CCC1CCCN(C2C3CC4CC(C3)CC2C4)C1)NCc1ccc(F)c(F)c1 (stereo unspecified),-4.7,0.3,-18.1,-5.4,43.3*,12.2
S=C(Nc1ccccc1)N1CCN(c2ccccc2)CC1,2.1,1.6,-8.2,0.0,5.1,-12.3
CC(=O)c1ccc(-c2ccc(C(=O)Nc3nc(C)c(C(C)=O)s3)o2)cc1,-2.2,0.1,3.2,-9.0,-0.4,6.3
CC1(C)CC(=O)c2c(O)cc(OCC(=O)Nc3ccc(S(N)(=O)=O)cc3)cc2O1,-5.5,2.9,1.1,3.3,-7.7,7.2
COc1cccc(CN2CC(C(=O)NCCc3ccc(C)o3)CCC2=O)c1 (stereo unspecified),-2.3,0.6,3.8,-7.8,0.3,-14.8
O=C(Nc1ccc(Oc2ccccc2)cc1)c1csc([C@H]2C[C@H](O)[C@@H](CO)O2)n1,3.2,13.5,-16.5,0.8,31.6*,-5.2
O=S(=O)(Nc1ccccc1-c1ccccc1)c1ccccc1,-6.8,0.5,8.5,-22.9,-22.5,21.3
Fc1ccc(/C=C2\CCCC3=C2Nc2ncnn2C3c2ccc(F)cc2)cc1 (stereo unspecified),1.9,5.4,-8.3,19.2,31.7*,3.3
CCOc1ccc(Cl)cc1-c1cc(C(=O)Nc2ccc(Br)cc2)[nH]n1,-4.6,0.2,-2.6,6.0,-2.9,19.4
CSc1ccc(CNc2ncc(-c3cccc([N+](=O)[O-])c3)n2C)cc1,-8.7,-0.3,-29.8,17.9,65.2*,-19.1
O=C(CN1CCN(Cc2ccccc2Cl)CC1)N/N=C/c1ccco1,-5.0,17.5*,1.6,1.4,-1.1,9.6
Cc1cc(-n2cccn2)ccc1CN1CCN(C2CCCC2)C(CCO)C1 (stereo unspecified),-4.0,-0.3,-20.1,5.9,99.6*,-13.2
Cc1cccc(Nc2nc(N)nc(CCl)n2)c1,-4.9,19.6*,9.2,3.5,-9.1,-3.2
Cc1cc(Cl)ccc1C(O)c1ncc(-c2ccc(C(F)(F)F)cc2)[nH]1 (stereo unspecified),-3.7,1.2,-1.1,3.6,-1.2,7.2
C=CCc1cc(Cl)ccc1OCCCNC(C)C,-11.8,2.3,-9.2,-2.2,12.9,21.0
FC(F)Sc1ccc(NC(=S)NCC2CCCCC2)cc1,1.2,13.0,-16.3,16.9,30.8*,5.5
CCCC(O)(CCN1CCCCC1)c1ccc(OCC)cc1 (stereo unspecified),-11.7,0.5,-16.0,5.3,16.0,-4.9
CN1CCC(=C2c3ccccc3Sc3ccccc32)CC1,-5.9,0.7,-25.8,1.3,99.8*,7.1
O=C(CCCOc1ccc(Br)cc1)Nc1ccc(S(=O)(=O)N2CCOCC2)cc1,2.6,13.3,-13.2,4.9,31.7*,-9.7
C[C@H](CO)N1C[C@H](C)[C@@H](CN(C)S(=O)(=O)c2ccccc2)Oc2ccc(NC(=O)Nc3ccc(C(F)(F)F)cc3)cc2C1=O,-6.6,1.0,-7.4,-13.0,1.3,14.4
SMILES,CHRM1 agonist,M1 ag parental,CHRM1 PAM,CHO-K1 Ca antag,CHRM1 antagonist,M1 PAM parental
O=C(CN(c1cc(Cl)ccc1Cl)S(=O)(=O)c1ccccc1)N1CCOCC1,-4.2,1.7,5.0,-7.1,-2.0,6.8
Cc1ccc(C)[n+](CC(=O)c2ccc(-c3ccccc3)cc2)c1,-15.8,0.3,-34.5,11.7,43.6*,17.2
O=C(C1CCC(CNS(=O)(=O)c2cccc3nsnc23)CC1)N1CC=C(c2ccccc2)CC1 (stereo unspecified),-1.7,0.7,-6.0,26.2*,22.9,-10.4
O=[N+]([O-])c1cc(S(=O)(=O)O)cc([N+](=O)[O-])c1NN(c1ccccc1)c1ccccc1,-5.6,-0.2,2.1,-2.7,-2.4,-9.3
COc1ccc(C(=O)CN2C(=O)NC3(CCCCC3)C2=O)cc1OC,-2.1,18.5*,10.0,12.5,-0.8,-1.6
Cc1ccc(C)c(C(O)c2ncc(-c3ccccc3Cl)[nH]2)c1 (stereo unspecified),-2.8,1.5,-3.1,-3.5,11.0,10.9
CC1(C)NC(=O)N(CC(O)COc2cc3ccccc3cc2C(=O)N2CCCCC2)C1=O (stereo unspecified),-3.4,0.1,8.7,-4.8,-8.2,15.9
Cn1c(=O)c2[nH]c(CCCCCCCCc3nc4ccccc4[nH]3)nc2n(C)c1=O,-0.2,12.0,-23.4,-3.2,37.5*,-10.6
O=C1OCCC1=COCCCCCCOC=C1CCOC1=O,-0.6,2.9,1.3,-1.3,-11.6,13.3
O=[N+]([O-])c1cc([N+](=O)[O-])c(Oc2c(Cl)cccc2Cl)cc1NN1CCCCC1,-4.3,0.7,3.3,-7.8,-4.5,7.3
CC(C)(C)C(=O)/C=c1\[nH]c(=O)/c(=C\c2ccc(C#N)cc2)s1,0.5,0.4,12.3,25.3*,-15.2,-7.5
Cc1cc(C)n(-c2nc3c(c(=O)[nH]c(=O)n3C)n2CCc2ccccc2)n1,0.2,0.4,2.9,4.6,-3.4,3.7
CCOC(=O)C1CCN(C(=O)c2cccc(C(=O)N3CCC(C(=O)OCC)CC3)c2)CC1,4.4,1.1,-0.6,-19.1,0.5,13.9
Cn1nc(CC(=O)Nc2ccc3c(c2)OCCO3)c2ccccc2c1=O,2.3,11.8,-11.4,27.5*,30.9*,-10.7
O=C(NCCO)c1ccc2nc(-c3ccco3)c(-c3ccco3)nc2c1,-2.0,-0.1,6.8,-1.1,-30.2,11.2
CCc1ccc(C(=O)NNC(=O)c2cccc(N3C(=O)CCC3=O)c2)cc1,-3.8,1.0,0.1,-4.6,-0.2,10.8
Cc1cc(C(=O)NC2CCCc3c2cnn3-c2ccc(C(C)(C)C)cc2)nn1C (stereo unspecified),1.9,11.9,-6.9,24.9*,32.8*,-9.5
CN(C)c1ccc(/C=C/c2nc3ccccc3c(=O)n2CCO)cc1,30.3*,13.9,-30.1,3.7,34.3,-22.9
Cc1cn([C@H]2C[C@H](O)[C@@H](CCC(=O)NC(c3ccccc3)c3ccccc3)O2)c(=O)[nH]c1=O,-3.8,0.8,3.1,-5.1,-7.5,11.7
Cc1ccc(N(C)C(=O)CCNC(=O)Cn2cnc3ccccc3c2=O)cc1C,-4.8,1.3,9.5,35.1*,-14.5,16.8
O=C(CN1CCCC1)N1c2ccccc2C=Cc2ccccc21,-5.8,0.7,-22.2,-22.2,90.0*,8.6

# Source: PubChem BioAssay (The Scripps Research Institute Molecular Screening Center)
